Sequences and labels used below:
B1: GCGTCCTG (ssRNA)
RNA 1: GAGUUCUACAGUCCGACGAUCCCAACGCGUCCUGCACCUGGAAUUCUCGGGUGCCAA
RNA 2: UGGAGUGUGACAAUGGUGUUUG
DNA 1: GATCGTCGGACTGTAGAACTC
DNA 2: TTGGCACCCGAGAATTCCA
modifications: constant regions annealed to DNA blockers; guide miR-122 5' phosphate
B2: GTGCCCCG (ssRNA)
RNA 1: GAGUUCUACAGUCCGACGAUCCCAACGUGCCCCGCACCUGGAAUUCUCGGGUGCCAA
RNA 2: UGGAGUGUGACAAUGGUGUUUG
DNA 1: GATCGTCGGACTGTAGAACTC
DNA 2: TTGGCACCCGAGAATTCCA
modifications: constant regions annealed to DNA blockers; guide miR-122 5' phosphate
B3: ACACCTCG (ssRNA)
RNA 1: GAGUUCUACAGUCCGACGAUCCCAACACACCUCGCACCUGGAAUUCUCGGGUGCCAA
RNA 2: UGGAGUGUGACAAUGGUGUUUG
DNA 1: GATCGTCGGACTGTAGAACTC
DNA 2: TTGGCACCCGAGAATTCCA
modifications: constant regions annealed to DNA blockers; guide miR-122 5' phosphate
B4: GTGCCTTG (ssRNA)
RNA 1: GAGUUCUACAGUCCGACGAUCCCAACGUGCCUUGCACCUGGAAUUCUCGGGUGCCAA
RNA 2: UGGAGUGUGACAAUGGUGUUUG
DNA 1: GATCGTCGGACTGTAGAACTC
DNA 2: TTGGCACCCGAGAATTCCA
modifications: constant regions annealed to DNA blockers; guide miR-122 5' phosphate
B5: GTACTTTG (ssRNA)
RNA 1: GAGUUCUACAGUCCGACGAUCCCAACGUACUUUGCACCUGGAAUUCUCGGGUGCCAA
RNA 2: UGGAGUGUGACAAUGGUGUUUG
DNA 1: GATCGTCGGACTGTAGAACTC
DNA 2: TTGGCACCCGAGAATTCCA
modifications: constant regions annealed to DNA blockers; guide miR-122 5' phosphate
B6: GCATCCTA (ssRNA)
RNA 1: GAGUUCUACAGUCCGACGAUCCCAACGCAUCCUACACCUGGAAUUCUCGGGUGCCAA
RNA 2: UGGAGUGUGACAAUGGUGUUUG
DNA 1: GATCGTCGGACTGTAGAACTC
DNA 2: TTGGCACCCGAGAATTCCA
modifications: constant regions annealed to DNA blockers; guide miR-122 5' phosphate
B7: ATGCCTTA (ssRNA)
RNA 1: GAGUUCUACAGUCCGACGAUCCCAACAUGCCUUACACCUGGAAUUCUCGGGUGCCAA
RNA 2: UGGAGUGUGACAAUGGUGUUUG
DNA 1: GATCGTCGGACTGTAGAACTC
DNA 2: TTGGCACCCGAGAATTCCA
modifications: constant regions annealed to DNA blockers; guide miR-122 5' phosphate
B8: GCGCTCTG (ssRNA)
RNA 1: GAGUUCUACAGUCCGACGAUCCCAACGCGCUCUGCACCUGGAAUUCUCGGGUGCCAA
RNA 2: UGGAGUGUGACAAUGGUGUUUG
DNA 1: GATCGTCGGACTGTAGAACTC
DNA 2: TTGGCACCCGAGAATTCCA
modifications: constant regions annealed to DNA blockers; guide miR-122 5' phosphate
B9: GTACCTCG (ssRNA)
RNA 1: GAGUUCUACAGUCCGACGAUCCCAACGUACCUCGCACCUGGAAUUCUCGGGUGCCAA
RNA 2: UGGAGUGUGACAAUGGUGUUUG
DNA 1: GATCGTCGGACTGTAGAACTC
DNA 2: TTGGCACCCGAGAATTCCA
modifications: constant regions annealed to DNA blockers; guide miR-122 5' phosphate
B10: GTATTCTG (ssRNA)
RNA 1: GAGUUCUACAGUCCGACGAUCCCAACGUAUUCUGCACCUGGAAUUCUCGGGUGCCAA
RNA 2: UGGAGUGUGACAAUGGUGUUUG
DNA 1: GATCGTCGGACTGTAGAACTC
DNA 2: TTGGCACCCGAGAATTCCA
modifications: constant regions annealed to DNA blockers; guide miR-122 5' phosphate
B11: GCATCCCA (ssRNA)
RNA 1: GAGUUCUACAGUCCGACGAUCCCAACGCAUCCCACACCUGGAAUUCUCGGGUGCCAA
RNA 2: UGGAGUGUGACAAUGGUGUUUG
DNA 1: GATCGTCGGACTGTAGAACTC
DNA 2: TTGGCACCCGAGAATTCCA
modifications: constant regions annealed to DNA blockers; guide miR-122 5' phosphate

Sequence of AGO2 A367P (Q9UKV8 whole entry A367P/S387D/S824A/S828D/S831D/S834A): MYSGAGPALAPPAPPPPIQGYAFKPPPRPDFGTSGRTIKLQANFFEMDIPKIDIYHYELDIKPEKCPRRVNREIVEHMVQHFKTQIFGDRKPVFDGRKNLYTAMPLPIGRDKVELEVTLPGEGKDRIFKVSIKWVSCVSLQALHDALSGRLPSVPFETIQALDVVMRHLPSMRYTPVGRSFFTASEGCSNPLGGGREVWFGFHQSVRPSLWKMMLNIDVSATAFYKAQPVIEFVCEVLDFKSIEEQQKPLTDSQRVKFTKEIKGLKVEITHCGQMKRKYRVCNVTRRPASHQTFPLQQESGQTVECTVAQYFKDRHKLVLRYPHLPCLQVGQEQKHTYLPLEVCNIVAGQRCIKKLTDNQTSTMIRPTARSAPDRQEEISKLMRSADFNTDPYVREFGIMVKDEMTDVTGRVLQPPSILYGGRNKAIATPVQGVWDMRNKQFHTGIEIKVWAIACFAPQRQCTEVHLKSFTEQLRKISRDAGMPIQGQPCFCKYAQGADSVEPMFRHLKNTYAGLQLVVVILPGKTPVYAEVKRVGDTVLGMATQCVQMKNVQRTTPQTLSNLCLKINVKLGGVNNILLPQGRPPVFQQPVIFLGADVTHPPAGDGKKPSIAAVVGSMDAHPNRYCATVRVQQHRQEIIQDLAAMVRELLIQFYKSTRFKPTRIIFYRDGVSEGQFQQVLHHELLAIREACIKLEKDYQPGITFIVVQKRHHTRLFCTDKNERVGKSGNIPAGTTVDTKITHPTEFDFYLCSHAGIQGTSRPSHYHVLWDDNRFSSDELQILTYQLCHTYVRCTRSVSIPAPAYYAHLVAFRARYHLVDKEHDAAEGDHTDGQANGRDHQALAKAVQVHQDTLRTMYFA
Sequence of AGO2 L192P (Q9UKV8 whole entry L192P/S387D/S824A/S828D/S831D/S834A): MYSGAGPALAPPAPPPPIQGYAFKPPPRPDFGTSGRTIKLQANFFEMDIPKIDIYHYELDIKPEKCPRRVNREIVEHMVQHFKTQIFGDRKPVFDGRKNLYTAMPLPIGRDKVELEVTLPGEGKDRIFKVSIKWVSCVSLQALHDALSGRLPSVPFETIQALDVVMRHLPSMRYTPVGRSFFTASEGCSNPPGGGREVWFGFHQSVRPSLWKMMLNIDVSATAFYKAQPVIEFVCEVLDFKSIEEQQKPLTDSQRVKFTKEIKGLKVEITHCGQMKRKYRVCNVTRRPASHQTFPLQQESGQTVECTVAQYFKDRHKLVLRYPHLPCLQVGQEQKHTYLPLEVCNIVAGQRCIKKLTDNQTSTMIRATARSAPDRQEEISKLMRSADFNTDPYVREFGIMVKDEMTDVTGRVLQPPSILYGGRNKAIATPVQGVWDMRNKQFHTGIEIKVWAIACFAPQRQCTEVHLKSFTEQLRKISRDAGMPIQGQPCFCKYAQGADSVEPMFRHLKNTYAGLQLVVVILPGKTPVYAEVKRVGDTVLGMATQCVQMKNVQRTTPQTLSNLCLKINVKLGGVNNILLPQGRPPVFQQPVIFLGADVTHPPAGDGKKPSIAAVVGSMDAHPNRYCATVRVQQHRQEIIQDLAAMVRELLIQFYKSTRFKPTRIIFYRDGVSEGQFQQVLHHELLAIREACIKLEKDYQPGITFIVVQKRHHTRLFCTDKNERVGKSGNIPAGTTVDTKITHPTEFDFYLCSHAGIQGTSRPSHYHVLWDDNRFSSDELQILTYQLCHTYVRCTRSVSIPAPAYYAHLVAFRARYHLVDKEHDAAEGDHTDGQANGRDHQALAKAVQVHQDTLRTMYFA
Sequence of AGO2 T357M (Q9UKV8 whole entry T357M/S387D/S824A/S828D/S831D/S834A): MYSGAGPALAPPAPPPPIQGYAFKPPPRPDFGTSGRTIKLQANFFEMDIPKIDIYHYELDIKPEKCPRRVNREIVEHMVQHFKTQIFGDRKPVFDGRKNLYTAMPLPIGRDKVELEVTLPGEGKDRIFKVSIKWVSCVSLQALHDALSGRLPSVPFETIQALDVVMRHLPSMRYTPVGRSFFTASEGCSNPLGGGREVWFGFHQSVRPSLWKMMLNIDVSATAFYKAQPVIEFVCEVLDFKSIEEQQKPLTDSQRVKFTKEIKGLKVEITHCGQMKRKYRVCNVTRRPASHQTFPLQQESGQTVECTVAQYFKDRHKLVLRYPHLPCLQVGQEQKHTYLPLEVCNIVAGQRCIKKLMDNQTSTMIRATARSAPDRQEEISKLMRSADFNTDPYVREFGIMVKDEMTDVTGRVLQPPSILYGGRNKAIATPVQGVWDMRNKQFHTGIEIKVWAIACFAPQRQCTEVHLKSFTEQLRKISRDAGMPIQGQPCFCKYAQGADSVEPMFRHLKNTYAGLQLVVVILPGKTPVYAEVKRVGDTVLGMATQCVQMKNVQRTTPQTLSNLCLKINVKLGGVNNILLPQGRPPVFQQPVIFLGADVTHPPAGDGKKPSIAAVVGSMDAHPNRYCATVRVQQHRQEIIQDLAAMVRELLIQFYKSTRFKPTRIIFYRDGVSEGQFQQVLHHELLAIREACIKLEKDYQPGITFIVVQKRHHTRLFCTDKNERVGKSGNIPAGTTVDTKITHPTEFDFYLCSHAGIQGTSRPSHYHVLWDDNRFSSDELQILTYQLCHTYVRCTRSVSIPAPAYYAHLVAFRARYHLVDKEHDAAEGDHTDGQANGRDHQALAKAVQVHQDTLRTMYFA
Sequence of AGO2 F182del (Q9UKV8 other isoform, or with tags, fused parts or gaps S387D;S824A;S828D;S831D;S834A;del182-182): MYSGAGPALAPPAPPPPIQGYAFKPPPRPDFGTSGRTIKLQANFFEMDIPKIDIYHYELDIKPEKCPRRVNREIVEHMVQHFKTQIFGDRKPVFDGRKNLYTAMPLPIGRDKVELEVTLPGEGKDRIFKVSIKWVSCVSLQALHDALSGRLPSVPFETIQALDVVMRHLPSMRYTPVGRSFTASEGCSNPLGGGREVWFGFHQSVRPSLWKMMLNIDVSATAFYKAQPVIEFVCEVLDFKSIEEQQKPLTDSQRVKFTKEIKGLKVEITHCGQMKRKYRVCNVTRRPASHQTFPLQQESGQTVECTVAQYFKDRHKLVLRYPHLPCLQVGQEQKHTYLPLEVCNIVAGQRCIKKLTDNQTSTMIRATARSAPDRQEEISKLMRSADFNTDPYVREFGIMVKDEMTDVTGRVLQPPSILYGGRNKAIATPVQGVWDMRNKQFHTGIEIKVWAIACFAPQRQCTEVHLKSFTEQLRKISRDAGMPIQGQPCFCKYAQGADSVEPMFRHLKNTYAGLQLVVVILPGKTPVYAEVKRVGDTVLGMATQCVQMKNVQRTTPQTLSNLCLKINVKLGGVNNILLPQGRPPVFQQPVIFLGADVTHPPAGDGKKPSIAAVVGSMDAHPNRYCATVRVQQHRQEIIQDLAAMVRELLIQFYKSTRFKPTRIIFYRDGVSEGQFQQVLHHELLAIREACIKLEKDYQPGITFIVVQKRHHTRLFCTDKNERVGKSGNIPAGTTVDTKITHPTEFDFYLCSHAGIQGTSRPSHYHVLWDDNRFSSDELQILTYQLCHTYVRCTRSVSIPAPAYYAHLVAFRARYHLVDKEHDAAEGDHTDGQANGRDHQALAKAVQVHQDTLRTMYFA

The target in one experiment is AGO2 L192P (Homo sapiens, UniProt Q9UKV8 1-859, L192P;S387D;S824A;S828D;S831D;S834A). The experiment in a line: RNA Bind-n-Seq (nitrocellulose filter binding and sequencing); miR-122 guide loaded in AGO2; 60 min incubation; 30 mM Tris pH 8.0, 100 mM potassium acetate, 2 mM magnesium acetate, 0.5 mM TCEP, 0.005% NP-40, 0.01 mg/ml yeast tRNA; 3 nM AGO2-miR-122, 100 nM RNA library; 60; high values mean tight binding. The following applies: protein: recombinant; tags: His6 (N-terminal, pFastBac HTA). The method, boiled down:
(§1)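 Fold enrichment is each target's read fraction divided by its read fraction in the input library. Sf9 insect cells expressed His-tagged AGO2 from baculovirus; the protein was loaded with a synthetic guide RNA and purified by Ni-NTA and a biotinylated capture oligo. The bound RNA was extracted, reverse-transcribed, barcode-amplified and sequenced on Illumina.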
For B1, the binding signal was 0.38 fold enrichment over input.

As for B2, the binding signal was 0.406 fold enrichment over input.

For B3, the binding signal was 0.412 fold enrichment over input.

Consider B4, for which the binding signal is 0.422 fold enrichment over input.

On to B5, for which the binding signal was 0.365 fold enrichment over input.

Consider B6, for which the binding signal is 0.47 fold enrichment over input.

In the case of B7, the binding signal is 0.434 fold enrichment over input.

For the molecule B8, the binding signal is 0.371 fold enrichment over input.

Turning to B9, the binding signal is 0.347 fold enrichment over input.

As to B10, the binding signal is 0.39 fold enrichment over input.

For the molecule B11, the binding signal was 0.48 fold enrichment over input.

Another experiment concerns the target AGO2 A367P (Homo sapiens, UniProt Q9UKV8 1-859, A367P;S387D;S824A;S828D;S831D;S834A). The experiment is described as above. Conditions: protein: recombinant; tags: His6 (N-terminal, pFastBac HTA). In short, it runs like this:
as §1
Take B1: the binding signal is 0.156 fold enrichment over input.

As for B2, the binding signal was 0.159 fold enrichment over input.

As to B3, the binding signal was 0.179 fold enrichment over input.

Turning to B4, the binding signal is 0.159 fold enrichment over input.

For B5, the binding signal is 0.121 fold enrichment over input.

Consider B6, for which the binding signal is 0.168 fold enrichment over input.

Regarding B7, the binding signal was 0.179 fold enrichment over input.

In the case of B8, the binding signal is 0.163 fold enrichment over input.

With B9, the binding signal was 0.125 fold enrichment over input.

Regarding B10, the binding signal is 0.139 fold enrichment over input.

As for B11, the binding signal is 0.201 fold enrichment over input.

The target of a further experiment is AGO2 T357M (Homo sapiens, UniProt Q9UKV8 1-859, T357M;S387D;S824A;S828D;S831D;S834A). The experiment is described as above. The following applies: protein: recombinant; tags: His6 (N-terminal, pFastBac HTA). The method, boiled down:
as §1
As to B1, the binding signal is 0.56 fold enrichment over input.

For B2, the binding signal was 0.568 fold enrichment over input.

Take B3: the binding signal was 0.471 fold enrichment over input.

In the case of B4, the binding signal was 0.548 fold enrichment over input.

Consider B5, for which the binding signal is 0.46 fold enrichment over input.

Take B6: the binding signal was 0.563 fold enrichment over input.

Consider B7, for which the binding signal is 0.617 fold enrichment over input.

In the case of B8, the binding signal is 0.565 fold enrichment over input.

Take B9: the binding signal is 0.419 fold enrichment over input.

As to B10, the binding signal is 0.506 fold enrichment over input.

Turning to B11, the binding signal was 0.628 fold enrichment over input.

The target of a further experiment is AGO2 F182del (Homo sapiens, UniProt Q9UKV8 1-859, S387D;S824A;S828D;S831D;S834A;del182-182). Described as above. Conditions: protein: recombinant; tags: His6 (N-terminal, pFastBac HTA). The method, boiled down:
as §1
Take B3: the binding signal is 0.256 fold enrichment over input.

For B11, the binding signal is 0.282 fold enrichment over input.

The record behind these values is PMC12529666, “Dysregulation of AGO2-miRNA dynamics underlies the AGO2-associated Lessel–Kreienkamp syndrome”.
